Active and inactive are the calls of the source. Calls follow the shape of the dose curve; as a rule, active = well fitted curve in the direction sought with a large enough effect in the repeat runs; inconclusive = weak or mixed curves; inactive = flat fitted curve, though single readings scatter.

This experiment in a line: qHTS assay to test for compound auto fluorescence at 460 nm (blue) in HepG2 cells (AID 720687). Conditions: autofluorescence 405/460 nm, 1 h; series mostly up to 91.3 µM. From the text: U.S. Tox21 Program National Center for Advancing Translational Sciences [NCATS] NIH Chemical Genomics Center [NCGC] U.S. Environmental Protection Agency [EPA] National Institutes of Environmental Health Sciences [NIEHS] National Toxicology Program [NTP] U.S. Food and Drug Administration [FDA] Tox21 Assay Overview: Compound auto fluorescence often interferes with screening of the compound library against various biological targets and signaling pathways. Some of these compounds may have fluorophoric properties. Such properties may interfere with the assay outputs resulting in false positives and/or negatives. To decrease such complications and ensure the compound activities are relevant in terms of biological response, the Tox21 10K compound library was screened for auto fluorescence. From the fluorophores used as reporter signals in our screening assays, the auto fluorescence equivalencies of compounds against three fluorophores have been evaluated: Triamterene, Fluorescein and Rose Bengal sodium for blue, green and red fluorescence, respectively. The fluorescence intensities were measured using Excitation/Emission wavelengths at 405/460nm, 485/535nm and 540/590nm for blue, green and red labels, respectively. This assay includes the blue fluorescence data.
Tox21 Assay Protocol Summary: 2,000 HepG2 cells in 5 uL of culture medium (MEM containing 10% FBS) per well were dispensed into black wall/clear bottom 1536-well plates using a Multidrop Combi Dispenser (ThermoFisher Scientific, Waltham, MA). The assay plates were incubated overnight at 37 C to allow cell attachment to the well bottom, followed by the transfer of 23 nL compound or DMSO vehicle by a pintool work station (Kalypsys , San Diego, CA). After the assay plates were incubated for 1 hr at 37 C and 5% CO2, fluorescence intensities in the assay plates were measured by an Envision (PerkinElmer, Shelton, CT) plate reader using three labels for measuring blue, green and red fluorescence at […] 460, 535 and 590 nm respectively.
As for `COC(=O)C(C)Oc1ccc(Oc2ccc(Cl)cc2Cl)cc1` (stereo not given), the result was inactive.

Turning to `CC1(C(=O)Nc2ccc(O)c(Cl)c2Cl)CCCCC1`, the result was inactive.

On to `CC(Oc1ccc(Oc2ncc(C(F)(F)F)cc2Cl)cc1)C(=O)O` (stereo not given), for which the result was inactive.

Regarding `NC(=S)C(N)=S`, the molecule was classed as inactive.

With `CC(C)CC#N`, the call was inactive.

`O=C(NCO)NCO`: the molecule was called inactive.

Take `CC(C=O)Cc1ccc2c(c1)OCO2` (stereo not given): the result was inactive.

Take `COc1cc(OC)nc(NC(=O)NS(=O)(=O)c2ncccc2C(=O)N(C)C)n1`: the outcome was inactive.

Turning to `[Cl][Sn]([Cl])([Cl])[Cl]`, the result was inactive.

Consider `CC(=O)CC(c1ccc(Cl)cc1)c1c(O)c2ccccc2oc1=O` (stereo not given), for which the molecule was called inactive.

`CCN(Cc1ccc(Cl)nc1)/C(=C/[N+](=O)[O-])NC`: the call was inactive.

Regarding `CCOC(=O)/C=C(C)/C=C/C[C@@H](C)CCCC(C)C`, the molecule was called inactive.

Regarding `CSc1ccc(C(=O)C(C)(C)N2CCOCC2)cc1`, the molecule was classed as inactive.

Turning to `CCOP(=S)(OCC)Oc1nc(Cl)n(C(C)C)n1`, the outcome was inactive.

On to `CCOP(=S)(OCC)SCSP(=S)(OCC)OCC`, for which the outcome was inactive.

Take `CCS(=O)(=O)C(C)(C)S(=O)(=O)CC`: the outcome was inactive.

For the molecule `COC(=O)COc1ccc(Cl)cc1Cl`, the outcome was inactive.

Consider `CCC(Cl)[N+](=O)[O-]` (stereo not given), for which the call was inactive.

On to `O=S(=O)(O)C(F)(F)C(F)(F)C(F)(F)C(F)(F)C(F)(F)C(F)(F)F`, for which the molecule was classed as inactive.

As for `N#Cc1ccncc1`, the outcome was inactive.

`O=C(Nc1ccccc1)c1ccccc1I`: the result was inactive.

As for `CC(CC(C#N)(c1ccccc1)c1ccccc1)N(C)C` (stereo not given), the outcome was inactive.

For the molecule `CNC(=O)N(C)c1nc2ccccc2s1`, the molecule was called inactive.

Take `O=C1OC(c2ccc(O)c(S(=O)(=O)O)c2)(c2ccc(O)c(S(=O)(=O)O)c2)c2c(Br)c(Br)c(Br)c(Br)c21`: the outcome was inactive.

Regarding `CN(N=O)C(N)=O`, the result was inactive.

Regarding `OCCSCSCCO`, the molecule was called inactive.

For the molecule `COC(=O)c1ccccc1S(=O)(=O)NC(=O)N(C)c1nc(C)nc(OC)n1`, the call was inactive.

On to `CC(C)(C)OC(=O)c1ncn2c1[C@@H]1CCCN1C(=O)c1c(Br)cccc1-2`, for which the molecule was called inactive.

As for `COc1cccc2c1cc([N+](=O)[O-])c1c(C(=O)O)cc3c(c12)OCO3`, the molecule was classed as inactive.

As to `NC(=O)c1cc([N+](=O)[O-])cc([N+](=O)[O-])c1`, the molecule was classed as inactive.

In the case of `ClC(Cl)Br`, the molecule was called inactive.

`COc1ccc(C(=O)N2CCCC2=O)cc1`: the result was inactive.

As to `CCS(=O)(=O)CCSP(=O)(OC)OC`, the call was inactive.

On to `Cc1nnc2n1-c1sc(CCC(=O)N3CCOCC3)cc1C(c1ccccc1Cl)=NC2`, for which the outcome was inactive.

Regarding `Cc1cc(C)c(C(=O)P(=O)(C(=O)c2c(C)cc(C)cc2C)c2ccccc2)c(C)c1`, the molecule was called inactive.

`CC(=O)C(Cl)Cl`: the molecule was classed as inactive.

Consider `CC1=C(C(=O)Nc2ccccc2)S(=O)(=O)CCO1`, for which the call was inactive.

Regarding `CCOP(=O)(OCC)OP(=O)(OCC)OCC`, the outcome was inactive.

With `CCCCc1ccc(O)cc1`, the molecule was classed as inactive.

Take `O=C1CN=C(c2ccccc2)c2cc([N+](=O)[O-])ccc2N1`: the outcome was inactive.

The record behind these values is PubChem BioAssay (Tox21).
